Source: PubChem BioAssay (EPA / NIEHS)
Active and inactive are the calls of the source. Rule for the calls: active = hit-call score of the fitted dose curve at least 0.9, where 1 is the maximum; inactive = score below 0.9.

read-out: MicroRNA 122 (MIR122), gene 406906; experiment: LTEA_HepaRG_MIR122: Life Technologies and Expression Analysis (LTEA) Assay for MicroRNA 122 (MIR122) using HepaRG (AID 2283516); details: mRNA level, 48 h; actives raise or lower the signal
Experimental: LTEA_HepaRG is a cell based, multiplexed-readout assay that uses HepaRG, a human liver cell line, with measurements taken at 48 hours after chemical dosing on a 96-well plate.LTEA_HepaRG_MIR122 is one of 102 assay component(s) measured in the LTEA HepaRG cell culture assay. It is a marker of MicroRNA.Data from the assay component LTEA_HepaRG_MIR122 was analyzed into 1 endpoint. This assay endpoint, LTEA_HepaRG_MIR122, was analyzed with bidirectional fitting relative to DMSO as the negative control and baseline of activity. Using a type of inducible reporter, measures of mRNA induction for gain or loss-of-signal activity can be used to understand regulation of transcription factor activity. To generalize the intended target to other relatable targets, this assay endpoint is annotated to the microrna intended target family, where the subfamily is post-transcriptional regulation.
A total of 1060 chemcials from the ToxCast library were tested in eight-point concentration-response experiments. Cell culture and cytotoxicity assays were conducted at Thermo Fisher Scientific's Custom Services facility (Madison, WI). A single lot of human HepaRG cells (Thermo Fisher Scientific, Frederick, MD) was used for the cell culture experiments. 96-well format collagen type I coated plates of human HepaRG cells were prepared using established methods. Briefly, cryopreserved HepaRG cells were thawed, plated at a density of approximately 100,000 cells/well in HepaRG Thaw, Plate, and General Purpose media (HPRG770, Thermo Fisher Scientific), and incubated for 48 hours. 0.5% DMSO was selected as vehicle control to balance the requisite need of DMSO in HepaRG cultures to maintain differentiation (for example, baseline metabolism, proportions of hepatocytes vs. cholangiocytes), while enabling further hepatic receptor pathway activation (for example, PXR and CAR) in response to chemical exposure. 48 hours after plating, the culture medium was replaced with HepaRG Serum-Free Incudtion Media. Cells were exposed to each test chemical in duplicate and maintained in CO2 incubators for another 48 hours. Chemical plates were thawed to room temperature and 200x concentrations of treatment groups were prepared. 8-point conentration-reponse curves were made with the highest exposure at 100 uM, followed by half-log dilutions, all in 0.5% DMSO. Each test plate contained variouse controls, induction positive controls (1mM phenobarbital), cytotoxicity positive controls ([…] aflatoxin B1), vehicle controls (0.5% DMSO), and total lysis controls (0.5% DMSO). Cell morphology images were taken using an Essen IncuCyte FLR automated microscope, with six 96-well plates imaged in about 24 minutes. Images were captured and exported and JPEG files. Spent culture media was transfered to black-well plates for the LDH assay, and remaining media was sorted at -80 C for later use. Cells were treated with RLT buffer and frozen until shipped for gene expression analysis. Total RNA was isolated from the cell suspension in 75 uL of Buffer RLT (Qiagen, Germantown, MD 20874) by Quintiles/Expression Analysis (Durham, NC) using a custom isolation procedure. Total RNA from each plate well was transferred to a preamplification plate. Fluidigm's 96.96 Dynamic ArrayTM (Fluidigm, Amsterdam, the Netherlands) technology was used for gene expression analyses by quantitative reverse transcription polymerase chain reaction (qRT-PCR, performed by Quintiles/Expression Analysis, Durham, NC)89. Standard TaqManTM Assays (Applied Biosystems/ThermoFisher Scientific, Foster City, CA) were used to assess the expression of 93 genes selected based on their selectivity and sensitivity to important hepatic receptors known to be modulated by environmental chemicals; importance in human hepatocyte functionality; and hepatotoxicity. […]

Structure (SMILES) | outcome | AC50
CCOS(=O)(=O)OCC | inactive | –
O=P(Oc1ccccc1)(Oc1ccccc1)Oc1ccccc1 | inactive | –
CCCCc1ccccc1 | inactive | –
CN(C)C(=O)Cl | inactive | –
CC(C)(C)c1ccc(O)cc1 | – | 197 nM (active)
O=P1(N(CCCl)CCCl)NCCCO1 (stereo not given) | inactive | –
OCC1CO1 (stereo not given) | inactive | –
Nc1ccc(Cl)cc1 | inactive | –
CCCCCCCc1ccc(O)cc1 | inactive | –
Cc1ccc(O)cc1C | inactive | –
ClC(Cl)(Cl)c1ccccc1 | inactive | –
CC(C)(C)OOC(C)(C)C | inactive | –
O=C(O)C1C(C(=O)O)C2(Cl)C(Cl)=C(Cl)C1(Cl)C2(Cl)Cl (stereo not given) | inactive | –
[N-]=[N+]=[N-] | inactive | –
ClC(Cl)c1ccccc1 | inactive | –
CC(Cc1ccc(OCC(=O)O)cc1)NCC(O)c1csc(C(F)(F)F)n1 (stereo not given) | inactive | –
CCN(CC)c1ccccc1 | inactive | –
CCCCN(CCCC)N=O | inactive | –
O=[N+]([O-])c1ccc(Cl)c(Cl)c1 | inactive | –
CSC(C)(C)C=NO | inactive | –

Structure (SMILES) | outcome | AC50
c1cc2c3c(cccc3c1)CC2 | inactive | –
COCCOCCO | inactive | –
c1ccc2c(c1)Nc1ccccc1S2 | inactive | –
c1ccc(OP(Oc2ccccc2)Oc2ccccc2)cc1 | inactive | –
O=[N+]([O-])c1ccccc1 | inactive | –
Nc1ccc2ccccc2c1 | inactive | –
Nc1cc2c3c(c1)C(c1ccccc1)=N[C@@H](NC(=O)c1cccnc1)C(=O)N3CC2 | inactive | –
ClC1=C(Cl)C2(Cl)C3C(Cl)C(Cl)CC3C1(Cl)C2(Cl)Cl (stereo not given) | inactive | –
O=C(O)C(Cl)Cl | inactive | –
c1nc[nH]n1 | inactive | –
Cc1ccc(N)cc1N | inactive | –
CCC(C)(C)c1ccc(O)cc1 | inactive | –
CCCCN(CCCC)SN(C)C(=O)Oc1cccc2c1OC(C)(C)C2 | inactive | –
CCC1(c2ccccc2)C(=O)N=C(O)NC1=O (stereo not given) | inactive | –
CCNc1nc(Cl)nc(NC(C)(C)C)n1 | inactive | –
CCOC(=O)c1ccccc1C(=O)OCC | inactive | –
CCCN(CCC)c1c([N+](=O)[O-])cc(C(C)C)cc1[N+](=O)[O-] | inactive | –
CC(Cl)(Cl)C(=O)O | inactive | –
Cc1cccc(N)c1 | inactive | –
CCOP(=S)(Oc1ccc([N+](=O)[O-])cc1)c1ccccc1 (stereo not given) | inactive | –
